For some assays here: Measured potencies and affinities stand elsewhere.

What all share (parameters): scale not given: direction of the effect not stated beside the values
In experiment [1] the target is Protein translocase subunit SecA (Escherichia coli (strain K12)) (UniProt P10408). Put plainly: Assay to Identify E. coli SecA ATPase Inhibitors. The experiment is classed as functional. The note with it: 30 µM.
For experiment [2], the target named is T1, Ubiquitin-activating enzyme e1, putative (Leishmania donovani (strain BPK282A1)) (UniProt E9BSI1).
T1 sequence (whole entry): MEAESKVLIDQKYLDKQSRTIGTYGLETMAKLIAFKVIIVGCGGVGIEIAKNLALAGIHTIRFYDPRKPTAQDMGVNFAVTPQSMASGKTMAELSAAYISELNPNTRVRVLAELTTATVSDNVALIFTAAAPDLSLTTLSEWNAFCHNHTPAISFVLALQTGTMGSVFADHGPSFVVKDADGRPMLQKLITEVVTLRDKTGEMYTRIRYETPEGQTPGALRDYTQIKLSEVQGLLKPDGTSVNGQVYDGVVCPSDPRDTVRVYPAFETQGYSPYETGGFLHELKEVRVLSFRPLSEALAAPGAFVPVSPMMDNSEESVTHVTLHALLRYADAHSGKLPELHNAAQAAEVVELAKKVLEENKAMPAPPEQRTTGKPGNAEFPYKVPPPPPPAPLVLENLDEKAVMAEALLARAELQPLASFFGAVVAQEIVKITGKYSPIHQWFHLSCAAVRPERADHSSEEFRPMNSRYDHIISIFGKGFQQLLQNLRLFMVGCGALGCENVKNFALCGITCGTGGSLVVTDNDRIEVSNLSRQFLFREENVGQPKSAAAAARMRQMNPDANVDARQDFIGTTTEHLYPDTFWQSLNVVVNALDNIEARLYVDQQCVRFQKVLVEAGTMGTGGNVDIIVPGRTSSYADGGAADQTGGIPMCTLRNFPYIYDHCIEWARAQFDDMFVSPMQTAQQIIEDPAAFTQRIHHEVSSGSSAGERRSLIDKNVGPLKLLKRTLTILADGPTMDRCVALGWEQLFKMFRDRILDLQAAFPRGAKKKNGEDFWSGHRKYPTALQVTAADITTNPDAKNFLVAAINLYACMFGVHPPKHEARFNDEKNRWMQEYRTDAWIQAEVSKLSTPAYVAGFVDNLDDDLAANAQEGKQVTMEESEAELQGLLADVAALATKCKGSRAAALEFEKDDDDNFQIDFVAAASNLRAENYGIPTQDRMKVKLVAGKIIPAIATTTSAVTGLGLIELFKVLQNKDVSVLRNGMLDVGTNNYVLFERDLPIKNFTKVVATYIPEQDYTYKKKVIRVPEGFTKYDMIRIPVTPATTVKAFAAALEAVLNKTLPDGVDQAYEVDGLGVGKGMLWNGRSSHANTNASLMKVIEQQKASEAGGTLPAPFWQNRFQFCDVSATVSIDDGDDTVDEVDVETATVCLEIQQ
As to the kind of experiment: Leishmania donovani Ubiquitin Activating Enzyme (LdE1). The following applies: 30 µM. The experiment is classed as functional.

In experiment [3] the target is AMP-activated protein kinase, AMPK (Homo sapiens) (UniProt P54646+O43741+P54619+Q9UGJ0+Q9Y478+Q13131+Q9UGI9). Put plainly: AMP-dependent Kinase enzyme assay. An in vitro enzyme assay that detects ADP turnover that is directly proportional to AMPK activity. This uses naive AMPK that is activated during the assay with MK-8722. The experiment is classed as functional. The following applies: 30 µM.

Experiment [4] concerns the target Sialic acid-binding Ig-like lectin 9 (Homo sapiens) (UniProt Q9Y336). As to the kind of experiment: Hs-Siglec9 ALPHAscreen SOP 20170721. The note with it: 10 µM.
The subject of a further experiment is Trypanosoma cruzi. Put plainly: Trypanosoma cruzi phosphomannomutase and mannose-1-phosphate guanylyltransferase assay. The note with it: 10 µM. The experiment is classed as functional.
The target in experiment [5] is T2, Arginase-2, mitochondrial (Homo sapiens) (UniProt P78540).
T2 sequence (whole entry): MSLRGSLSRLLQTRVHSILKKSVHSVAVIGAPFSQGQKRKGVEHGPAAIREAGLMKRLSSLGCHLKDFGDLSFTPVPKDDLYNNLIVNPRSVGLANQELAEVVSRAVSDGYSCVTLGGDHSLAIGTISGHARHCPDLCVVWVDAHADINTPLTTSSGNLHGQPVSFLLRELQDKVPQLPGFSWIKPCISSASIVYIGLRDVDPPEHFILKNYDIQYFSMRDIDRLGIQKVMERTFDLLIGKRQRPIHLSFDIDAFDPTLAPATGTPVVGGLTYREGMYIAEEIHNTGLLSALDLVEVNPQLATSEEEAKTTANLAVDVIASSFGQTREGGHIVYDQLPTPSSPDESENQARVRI
Put plainly: in vitro enzyme assay to detect the production of urea directly proportional to the activity of Arginase II. Further: in the data most compounds retested in dose-response had high values. The experiment is classed as functional. The note with it: 33.3 µM.

For experiment [6], the target named is T3, Proteasome subunit beta (Trypanosoma cruzi) (UniProt O96673).
T3 sequence (whole entry): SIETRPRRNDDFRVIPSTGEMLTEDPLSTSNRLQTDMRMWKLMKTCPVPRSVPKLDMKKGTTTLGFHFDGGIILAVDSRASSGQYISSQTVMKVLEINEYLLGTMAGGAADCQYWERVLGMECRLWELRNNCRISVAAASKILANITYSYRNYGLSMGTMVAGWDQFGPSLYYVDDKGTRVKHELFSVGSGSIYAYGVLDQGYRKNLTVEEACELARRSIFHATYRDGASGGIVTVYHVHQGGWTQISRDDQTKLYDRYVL
As to the kind of experiment: Trypanosoma cruzi proteasome chymotrypsin-like activity (TcProtChymo) assay. Further: in the data most compounds retested in dose-response had high values. The experiment is classed as functional. The following applies: 9.37 µM.

For the next experiment, the species on record is Homo sapiens. As to the kind of experiment: To identify inhibition of the IFN signalling (Jak-Stat) pathway via expression of an eGFP reporter gene under the control of an IFN-stimulated response element (ISRE) containing MxA promoter. The experiment is classed as functional. The following applies: 30 µM.
Experiment [7] deals with T4, Tyrosyl-tRNA synthetase, putative (Trypanosoma cruzi (strain CL Brener)) (UniProt Q4DSP6).
T4 sequence (whole entry): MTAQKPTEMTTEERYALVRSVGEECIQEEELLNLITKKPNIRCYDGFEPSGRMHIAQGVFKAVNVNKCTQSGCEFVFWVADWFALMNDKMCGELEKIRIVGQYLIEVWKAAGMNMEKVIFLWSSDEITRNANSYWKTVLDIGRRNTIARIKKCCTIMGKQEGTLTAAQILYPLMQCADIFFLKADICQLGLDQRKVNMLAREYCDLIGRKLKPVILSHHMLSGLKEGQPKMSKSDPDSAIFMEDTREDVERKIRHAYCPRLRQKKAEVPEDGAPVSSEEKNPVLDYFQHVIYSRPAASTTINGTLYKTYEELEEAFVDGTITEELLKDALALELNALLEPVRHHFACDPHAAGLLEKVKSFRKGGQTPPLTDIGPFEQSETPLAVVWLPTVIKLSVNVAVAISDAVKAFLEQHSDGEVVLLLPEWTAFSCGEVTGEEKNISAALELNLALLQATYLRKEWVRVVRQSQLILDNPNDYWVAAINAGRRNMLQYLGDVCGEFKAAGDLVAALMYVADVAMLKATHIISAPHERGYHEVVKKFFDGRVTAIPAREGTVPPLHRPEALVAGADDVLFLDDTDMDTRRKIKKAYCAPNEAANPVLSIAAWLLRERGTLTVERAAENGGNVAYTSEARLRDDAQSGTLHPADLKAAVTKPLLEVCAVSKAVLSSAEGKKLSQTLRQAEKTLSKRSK
Put plainly: Trypanosoma cruzi tyrosyl tRNA synthetase (TcYRS) _High Tyrosine SOP. Further: in the data most compounds retested in dose-response had high values. The experiment is classed as functional. The following applies: 30 µM.

Experiment [8] deals with T4, Tyrosyl-tRNA synthetase, putative (Trypanosoma cruzi (strain CL Brener)). Put plainly: Trypanosoma cruzi tyrosyl tRNA synthetase (TcYRS) SOP. The experiment is classed as functional. The note with it: 30 µM.
Experiment [9] has as its target Chromo domain-containing protein 1 (Saccharomyces cerevisiae (strain ATCC 204508 / S288c) (Baker's yeast)) (UniProt P32657). As to the kind of experiment: ScCHD-1 Enzyme Inhibition Assay. Further: in the data most compounds retested in dose-response had high values. The experiment is classed as functional. The following applies: 30 µM.

Protein translocase subunit SecA (Escherichia coli (strain K12)), sequence (P10408 whole entry): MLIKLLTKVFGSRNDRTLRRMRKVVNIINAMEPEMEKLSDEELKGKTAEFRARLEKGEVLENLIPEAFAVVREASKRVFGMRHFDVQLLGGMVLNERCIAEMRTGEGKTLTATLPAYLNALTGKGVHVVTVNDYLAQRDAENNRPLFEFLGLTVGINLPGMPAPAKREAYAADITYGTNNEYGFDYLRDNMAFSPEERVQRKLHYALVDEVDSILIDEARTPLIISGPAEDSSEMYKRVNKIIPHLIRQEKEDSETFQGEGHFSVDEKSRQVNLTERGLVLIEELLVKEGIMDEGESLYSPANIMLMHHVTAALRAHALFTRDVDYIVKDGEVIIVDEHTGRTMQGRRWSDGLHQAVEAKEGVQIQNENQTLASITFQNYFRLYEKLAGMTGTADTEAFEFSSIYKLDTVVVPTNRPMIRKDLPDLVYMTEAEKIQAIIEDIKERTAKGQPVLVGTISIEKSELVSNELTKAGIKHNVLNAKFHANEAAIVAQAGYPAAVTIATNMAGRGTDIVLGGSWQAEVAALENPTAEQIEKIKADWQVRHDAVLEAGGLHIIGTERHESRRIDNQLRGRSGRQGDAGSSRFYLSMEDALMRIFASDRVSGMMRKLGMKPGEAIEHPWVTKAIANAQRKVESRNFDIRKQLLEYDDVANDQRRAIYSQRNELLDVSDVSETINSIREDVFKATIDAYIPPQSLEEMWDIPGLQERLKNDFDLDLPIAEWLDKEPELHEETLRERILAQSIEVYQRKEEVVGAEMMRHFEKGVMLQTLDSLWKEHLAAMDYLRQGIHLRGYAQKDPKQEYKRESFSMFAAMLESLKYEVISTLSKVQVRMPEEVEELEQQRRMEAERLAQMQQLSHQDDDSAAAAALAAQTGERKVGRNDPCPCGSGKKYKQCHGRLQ
Chromo domain-containing protein 1 (Saccharomyces cerevisiae (strain ATCC 204508 / S288c) (Baker's yeast)), sequence (P32657 whole entry, the tested form may be a part): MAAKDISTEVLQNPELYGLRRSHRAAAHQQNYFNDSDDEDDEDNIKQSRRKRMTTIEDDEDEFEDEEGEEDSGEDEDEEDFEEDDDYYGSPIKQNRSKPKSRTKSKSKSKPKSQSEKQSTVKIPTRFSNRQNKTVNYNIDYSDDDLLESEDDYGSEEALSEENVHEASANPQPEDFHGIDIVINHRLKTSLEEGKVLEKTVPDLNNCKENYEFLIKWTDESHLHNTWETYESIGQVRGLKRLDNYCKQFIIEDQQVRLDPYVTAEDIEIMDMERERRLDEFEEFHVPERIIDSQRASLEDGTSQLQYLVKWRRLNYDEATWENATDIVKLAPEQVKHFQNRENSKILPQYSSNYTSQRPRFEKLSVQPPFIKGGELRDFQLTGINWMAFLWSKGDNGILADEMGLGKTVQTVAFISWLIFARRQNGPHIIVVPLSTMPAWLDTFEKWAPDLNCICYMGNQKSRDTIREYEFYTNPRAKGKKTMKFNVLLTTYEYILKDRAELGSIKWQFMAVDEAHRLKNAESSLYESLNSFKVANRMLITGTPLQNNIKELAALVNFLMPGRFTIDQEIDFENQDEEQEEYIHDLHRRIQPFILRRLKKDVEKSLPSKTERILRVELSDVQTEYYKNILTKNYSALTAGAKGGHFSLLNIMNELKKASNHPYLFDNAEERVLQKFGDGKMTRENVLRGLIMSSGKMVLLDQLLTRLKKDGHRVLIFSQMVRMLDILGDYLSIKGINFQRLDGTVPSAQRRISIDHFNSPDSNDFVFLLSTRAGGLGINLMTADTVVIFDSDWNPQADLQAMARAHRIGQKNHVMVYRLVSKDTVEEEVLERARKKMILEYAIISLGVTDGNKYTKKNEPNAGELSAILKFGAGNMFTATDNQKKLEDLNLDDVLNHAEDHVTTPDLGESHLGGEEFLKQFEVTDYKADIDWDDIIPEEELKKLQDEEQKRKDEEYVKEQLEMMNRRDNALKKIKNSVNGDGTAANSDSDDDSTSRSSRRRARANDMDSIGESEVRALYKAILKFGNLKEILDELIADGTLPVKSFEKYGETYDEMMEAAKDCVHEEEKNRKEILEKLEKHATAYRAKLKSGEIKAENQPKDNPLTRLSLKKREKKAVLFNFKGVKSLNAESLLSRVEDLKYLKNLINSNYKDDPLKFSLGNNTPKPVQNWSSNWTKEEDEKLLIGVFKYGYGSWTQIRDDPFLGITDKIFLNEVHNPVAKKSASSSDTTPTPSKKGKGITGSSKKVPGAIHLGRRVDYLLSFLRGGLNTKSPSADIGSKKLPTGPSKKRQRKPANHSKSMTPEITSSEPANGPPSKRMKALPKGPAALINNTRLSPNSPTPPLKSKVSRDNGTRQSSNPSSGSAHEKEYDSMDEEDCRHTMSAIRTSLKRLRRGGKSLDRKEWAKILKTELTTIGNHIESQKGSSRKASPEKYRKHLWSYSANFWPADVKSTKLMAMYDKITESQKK
Sialic acid-binding Ig-like lectin 9 (Homo sapiens), sequence (Q9Y336 whole entry): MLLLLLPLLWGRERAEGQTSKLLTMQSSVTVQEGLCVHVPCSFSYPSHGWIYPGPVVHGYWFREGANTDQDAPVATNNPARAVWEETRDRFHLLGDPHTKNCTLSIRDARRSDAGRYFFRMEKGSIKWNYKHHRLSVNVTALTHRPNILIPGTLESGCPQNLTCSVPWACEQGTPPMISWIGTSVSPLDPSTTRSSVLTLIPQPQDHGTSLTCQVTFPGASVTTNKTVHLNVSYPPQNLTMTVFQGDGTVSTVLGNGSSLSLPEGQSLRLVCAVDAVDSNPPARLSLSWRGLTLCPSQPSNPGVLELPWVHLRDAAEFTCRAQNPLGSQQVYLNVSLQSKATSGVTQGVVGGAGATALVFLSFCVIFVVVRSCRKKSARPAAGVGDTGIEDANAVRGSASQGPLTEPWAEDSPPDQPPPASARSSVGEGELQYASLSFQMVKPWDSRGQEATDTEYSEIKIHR

In the case of `CN(C)Cc1nnc(C2CCN(c3nccc(N)n3)CC2)n1C1CC1`, the Percent Effect was -4.19% in experiment [1]; 1.39% in experiment [2]; -3.33% in experiment [3]; -0.797% in [4]; 1.26% in the experiment with Trypanosoma cruzi; 0.442% in experiment [5]. Also, the Percent Effect in experiment [6] is 8.42%; in the experiment filed under Homo sapiens, -31.4%; in experiment [7], 5.26%; in experiment [8], 5.13%; in [9], -3.78%.
Turning to `CN(C)C(=O)C1CN(Cc2c[nH]cn2)CCN(C2CCOCC2)C1` (stereo not given), the Percent Effect is -7.04% in [1]; 12.2% in experiment [2]; 8.74% in [3]; 1.93% in experiment [4]; 0.198% with Trypanosoma cruzi; 8.12% in [5]. The Percent Effect was 6.24% in [6]; 15.9% in the experiment listed under Homo sapiens; 6.45% in [7]; 16.9% in [8]; -11.5% in experiment [9].
In the case of `COC(=O)c1cccc(NC(=O)CCn2nc(-c3cccs3)oc2=O)c1`, the Percent Effect in experiment [1] was -5.54%; in experiment [2] it was 10.8%; in experiment [3] it was 11.1%; in [4] it was -7.27%; with Trypanosoma cruzi, -5.11%; in [5] it was -4.25%. Besides, the Percent Effect in experiment [6] is 5.92%; in the experiment filed under Homo sapiens, 7.13%; in experiment [7] it was 0%; in [8], 6.1%; in [9] it was -3.3%.
As to `CC(C)Oc1ncnc2c1CCN(C(=O)c1cccn1C)CC2`, the Percent Effect in [1] was -3.69%; in experiment [2] it was 13.3%; in [3] it was 9.51%; in experiment [4], -7.87%; in the experiment with Trypanosoma cruzi it was -4.53%; in experiment [5], -3.03%. Also, the Percent Effect in experiment [6] was 11.2%; in the experiment listed under Homo sapiens, 9.21%; in experiment [7], 2.13%; in experiment [8], 8.97%; in [9], -0.243%.
As to `Cc1cc(CN(C)Cc2cc3c(cc2OC(F)F)OCO3)on1`, the Percent Effect is -6.72% in experiment [1]; 2.7% in experiment [2]; 1.74% in experiment [3]; -1.22% in experiment [4]; -0.684% in the experiment with Trypanosoma cruzi; 3.23% in experiment [5]. Besides, the Percent Effect in [6] was 5.24%; in the experiment listed under Homo sapiens, -2.07%; in [7], 0%; in experiment [8], 1.24%; in experiment [9] it was -2.37%.
Take `COc1ccc(C(=O)N2CCCC(CNS(C)(=O)=O)C2)cc1F` (stereo not given): the Percent Effect was -4.66% in experiment [1]; 8.11% in [2]; -5.72% in experiment [3]; 6.16% in experiment [4]; -3.3% in the experiment on Trypanosoma cruzi; 2.4% in experiment [5]. For the same compound, the Percent Effect in experiment [6] is 0.18%; in the experiment listed under Homo sapiens, 6.39%; in [7], 5.42%; in [8], 16.1%; in experiment [9] it was -6.29%.
In the case of `Cc1cc(C)cc(N(C)S(=O)(=O)c2cc(C(=O)O)cs2)c1`, the Percent Effect in experiment [1] was -3.42%; in experiment [2], 5.41%; in [3], -10.8%; in experiment [4], 15.8%; in the experiment with Trypanosoma cruzi, 5.57%; in experiment [5], -5.21%. Further, the Percent Effect in [6] was 0%; in the experiment filed under Homo sapiens, 12.5%; in experiment [7], -1.48%; in experiment [8], 3.7%; in experiment [9], -4.94%.
Regarding `CN(C)C(=O)N1C[C@@H]2CCCO[C@@H]2[C@H](N(C)Cc2ccco2)C1`, the Percent Effect in [1] is -3.04%; in [2] it was 13.7%; in experiment [3], 2.03%; in experiment [4] it was 7.85%; in the experiment on Trypanosoma cruzi it was 6.55%; in experiment [5] it was -5.99%. Further, the Percent Effect in experiment [6] is 8.99%; in the experiment filed under Homo sapiens, -3.94%; in experiment [7], 4.17%; in [8], 13.6%; in experiment [9] it was -11.2%.
`Cc1ccc(NC(=O)NC(C)c2nc[nH]n2)cc1` (stereo not given): the Percent Effect was -6.05% in experiment [1]; -10.8% in [2]; -1.56% in experiment [3]; -5.4% in experiment [4]; -1.86% with Trypanosoma cruzi; -0.248% in experiment [5]. In addition, the Percent Effect in experiment [6] is 15.9%; in the experiment listed under Homo sapiens, -15.4%; in experiment [7], 1.07%; in [8] it was 1.24%; in experiment [9], -1.66%.
As to `CCc1nc(C2CCCN2CC(=O)Nc2nncs2)no1` (stereo not given), the Percent Effect is -3.67% in experiment [1]; 5.2% in experiment [2]; -3.54% in experiment [3]; 12.8% in [4]; 3.37% in the experiment on Trypanosoma cruzi; -3.2% in experiment [5]. Moreover, the Percent Effect is 2.53% in experiment [6]; 12.1% in the experiment filed under Homo sapiens; 10.7% in [7]; 21.9% in [8]; -9.06% in experiment [9].

The values are drawn from ChEMBL document CHEMBL3988442, “University of Dundee, Small-Polar-MMV Screening Library” (2021).
